± gives the standard deviation of the averaged measurements.

This experiment deals with Caenorhabditis elegans N2 infected with Nematocida parisii ERTm1. As to the kind of experiment: progeny production relative to DMSO uninfected control; higher = more progeny despite microsporidia infection (inhibition of infection with low host toxicity). The following applies: infection time 6 days; 40 µM. An outline of the steps:
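Wild-type C. elegans L1 larvae, synchronised by bleaching, were added at 100 per well to 96-well plates containing K-medium, E. coli OP50 and 15,000 N. parisii spores/μL, and compound was pinned in to 100 μM or 40 μM in 1% DMSO. The plates were shaken at 21°C for 6 days, after which worms were stained with Rose Bengal, scanned on a flatbed scanner and counted using WorMachine. Each compound and dose was run three times. Progeny production is expressed as a percentage of wells with vehicle but no spores, averaged over the replicates.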
On to `CCc1cc(Nc2cc(=O)n(CCN3CCN(C(=O)c4ccccc4)CC3)c(=O)[nH]2)ccc1C`, for which the progeny production was 5.16 ± 2.4%.

The compound `N#C/C(=C1/SC[C@H](c2ccc(Cl)cc2Cl)S1)n1ccnc1` displayed a progeny production of 3.11 ± 0.38%.

Compound `COC(=O)Nc1nc2cc([S+]([O-])c3ccccc3)ccc2[nH]1` (stereo not given) displayed a progeny production of 6.27 ± 3.5%.

The compound `COc1cc(Cc2cnc(N)nc2N)cc(OC)c1OC` had a progeny production of 1.91 ± 0.77%.

The compound `CC(C)Cn1c(=O)n(C)c(=O)c2c(-c3cncn3C)n(Cc3cccc4ccccc34)nc21` had a progeny production of 4.44 ± 2.9%.

Compound `O=C1[C@H](CC[C@H](O)c2ccc(F)cc2)[C@@H](c2ccc(O)cc2)N1c1ccc(F)cc1` displayed a progeny production of 6.94 ± 2.7%.

Consider `O=c1cc(Nc2ccc3ccccc3c2)[nH]c(=O)[nH]1`, for which the progeny production came to 7.88 ± 1.4%.

In turn, `N#CCN1C(=O)COc2cc(F)c(N3C(=O)c4ccccc4C3=O)cc21` displayed a progeny production of 3.98 ± 0.99%.

Turning to `O=C(CC1Sc2ncnn2C1=O)Nc1ccc(Br)cc1` (stereo not given), the progeny production was 6.82 ± 1.8%.

`CCC[C@H](NC(=O)[C@@H]1[C@H]2CCC[C@H]2CN1C(=O)[C@@H](NC(=O)[C@@H](NC(=O)c1cnccn1)C1CCCCC1)C(C)(C)C)C(=O)C(=O)NC1CC1`: the progeny production was 9.24 ± 1.8%.

In turn, `COc1ccc(NC(=O)CC2Sc3ncnn3C2=O)cc1` (stereo not given) returned a progeny production of 8.48 ± 3.4%.

In the case of `O=P(O)(O)C(CCCc1cccc(Oc2ccccc2)c1)S(=O)(=O)O` (stereo not given), the progeny production worked out at 5.45 ± 0.36%.

`CC(C)(C)NC(=O)N[C@H](C(=O)N1C[C@H]2[C@@H]([C@H]1C(=O)NC(CC1CCC1)C(=O)C(N)=O)C2(C)C)C(C)(C)C` (stereo not given in full) registered a progeny production of 3.73 ± 0.22%.

For `CCOc1ccc(/C=N/NC(=O)C2CC2c2ccc(C(C)(C)C)cc2)cc1OCC` (stereo not given), the progeny production was 5.73 ± 4.8%.

In turn, `CCCCCCCc1[nH]c2ccccc2c(=O)c1O` had a progeny production of 7.38 ± 1.2%.

`COc1ccc2c(c1OC)C(=O)OC2C1c2c(cc3c(c2OC)OCO3)CCN1C` (stereo not given) registered a progeny production of 5.88 ± 3.7%.

For the compound `CC(=O)NC[C@H]1CN(c2ccc(N3CCSCC3)c(F)c2)C(=O)O1`, the progeny production was found to be 6.06 ± 3.1%.

In turn, `Cc1ncc([N+](=O)[O-])n1CC(C)O` (stereo not given) showed a progeny production of 7.4 ± 3.9%.

As for `CC(N)C12CC3CC(CC(C3)C1)C2` (stereo not given), the progeny production amounted to 3.85 ± 0.59%.

The compound `CC(C)Nc1nc2cc(Cl)c(Cl)cc2n1[C@H]1O[C@@H](CO)[C@H](O)[C@@H]1O` came in with a progeny production of 3.85 ± 0.59%.

Regarding `COc1ccc(OCc2ccc(COc3c(Cl)cccc3Cl)cc2)c(Cl)c1`, the progeny production turned out to be 5.83 ± 3.1%.

`CC(C)(C)c1ccc(C(=O)NC(=O)N2CCCc3ccccc32)cc1`: the progeny production came to 4.23 ± 2.6%.

In the case of `Nc1cc(-c2nc3ccccc3[nH]2)n[nH]c1=O`, the progeny production was 6.4 ± 6.5%.

With `O=C(NCc1ccccc1Cl)c1cnc2ccccc2n1`, the progeny production was 6.81 ± 1%.

Compound `CN(C)c1[nH]c(=O)ncc1F` displayed a progeny production of 3.57 ± 3.5%.

The compound `CCC(C)(C)c1ccc(CC(C)CN2C[C@@H](C)O[C@@H](C)C2)cc1` (stereo not given in full) had a progeny production of 4.64 ± 0.33%.

Consider `CCC(C)NCC(O)Cn1c2ccc(Cl)cc2c2cc(Cl)ccc21` (stereo not given), for which the progeny production worked out at 7.33 ± 7%.

Compound `C[C@@H](NC(=O)c1cccc(-c2cnc(-c3cc4ccccc4cn3)[nH]2)c1)c1ccc(F)cc1` gave a progeny production of 5.74 ± 3.9%.

Consider `CC[C@@H]1C(=O)OC[C@@H]1Cc1cncn1C`, for which the progeny production came to 4.59 ± 1.7%.

As for `O=C(c1ccccc1)N1CCN(c2ccccc2NC(=O)C(Cl)(Cl)Cl)CC1`, the progeny production turned out to be 13 ± 10%.

Compound `O=S(=O)(Nc1ccc(O)cc1)c1cccc2cccnc12` yielded a progeny production of 5.85 ± 2.2%.

For `CC1(C)[C@H](C(=O)O)N2C(=O)C[C@H]2S1(=O)=O`, the progeny production was found to be 4.44 ± 0.8%.

As to `Nc1ccc(-c2nc3cc(C(F)(F)F)ccc3n2C23CC4CC(CC(C4)C2)C3)cc1`, the progeny production amounted to 5.81 ± 2.1%.

In turn, `CN(C(=O)C1(c2ccc(Cl)cc2)CCC1)c1ccccc1` showed a progeny production of 2.68 ± 1.6%.

Consider `O=C(NCc1ncc(C(F)(F)F)cc1Cl)c1c(Cl)cccc1Cl`, for which the progeny production worked out at 3.33 ± 0.85%.

In turn, `O=C(NC1CCCc2c1[nH]c1ccc(Cl)cc21)c1ccccn1` (stereo not given) showed a progeny production of 2.24 ± 0.5%.

In turn, `CC(=O)O[C@H]1C[C@@]2(C)[C@@H](C[C@@H](O)[C@H]3[C@@]4(C)CC[C@@H](O)[C@@H](C)[C@@H]4CC[C@@]32C)/C1=C(\CCC=C(C)C)C(=O)O` yielded a progeny production of 6.24 ± 2.3%.

Compound `C=CCc1cc(Cc2cnc(N)nc2N)cc(OC)c1O` yielded a progeny production of 3.9 ± 1.6%.

In turn, `Cc1c(OCC(F)(F)F)ccnc1C[S+]([O-])c1nc2ccccc2[nH]1` (stereo not given) showed a progeny production of 6.74 ± 4.3%.

In turn, `Nc1nc(O)c2ncn([C@@H]3O[C@H](CO)[C@@H](O)[C@H]3F)c2n1` yielded a progeny production of 4.36 ± 1.3%.

The record behind these values is the supplement of paper PMC10732440.
